GPR151 activ – human GPR151 activation; Q8TDV0; PathHunter beta-arrestin GPR151 cells, luminescence; activation, % at 11.2 µM; hit rate 1% among 650,000; AID 1508602; in the data active means activation above about 4.9%
Target sequence (Q8TDV0 whole entry, looked up): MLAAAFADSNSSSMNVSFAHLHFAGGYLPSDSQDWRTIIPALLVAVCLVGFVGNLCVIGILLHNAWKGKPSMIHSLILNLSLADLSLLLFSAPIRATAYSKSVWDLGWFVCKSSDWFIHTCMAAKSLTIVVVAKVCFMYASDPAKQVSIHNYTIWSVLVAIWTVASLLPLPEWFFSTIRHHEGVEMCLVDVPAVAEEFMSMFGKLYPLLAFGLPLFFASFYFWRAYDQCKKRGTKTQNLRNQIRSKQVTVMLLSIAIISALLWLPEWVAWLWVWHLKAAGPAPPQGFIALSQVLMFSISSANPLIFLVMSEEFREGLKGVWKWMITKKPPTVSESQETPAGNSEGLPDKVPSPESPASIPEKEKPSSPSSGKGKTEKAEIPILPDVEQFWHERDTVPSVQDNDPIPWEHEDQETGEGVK
MITF inh – human MITF inhibition, primary screen; O75030; AlphaScreen MITF homodimerization, bead proximity signal; inhibition, % at 2.6 µM; hit rate 0.91% among 650,000; in the data active means inhibition above about 50%
FBW7 activator – human FBW7 E3 ligase activation, primary screen; Q969H0; AlphaScreen FBW7–phospho-cyclin E peptide binding, activator screen; AID 1259310; normalized activity (activation), % at 26.1 µM; hit rate 0.13% among 650,000; in the data active means normalized activity above about 1.9%;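 further: purified mutant Fbw7 with reduced substrate affinity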
TEAD-YAP inh – TEAD-YAP interaction inhibition; AID 1259422; hit rate 1.4% among 640,000; inhibition, % at 9.12 µM; HEK-TIYL cells, TEAD-Gal4/YAP UAS-luciferase luminescence; in the data active means inhibition above about 32%
MITF inh conf – human MITF inhibition, confirmation. shares compounds with MITF inh. inhibition, % at 2.6 µM. AlphaScreen MITF homodimerization, biotin/His-MITF beads. hit rate 16% among 4,700;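 active means inhibition above a cutoff derived from the DMSO control wells, cut at about 28% in these data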;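 further: inhibitors lower the bead chemiluminescence by keeping MITF from dimerizing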
AlphaScreen DR – AlphaScreen optical interference, dose response counter-screen; hit rate 6% among 480; AlphaScreen optical interference counterscreen, cell-free; shares compounds with MITF inh; IC50, µM; call rule not given here
AlphaScreen intf2 – AlphaScreen optical interference, counter-screen; shares compounds with MITF inh; LysRS AlphaScreen counterscreen, signal interference, triplicate; inhibition, % at 2.6 µM; hit rate 7.6% among 4,700; AID 1259376;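 active means inhibition above a cutoff derived from the DMSO control wells, cut at about 30% in these data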
Hits are given with their value; – = inactive; · = no result given; ! = repeats disagree. Only some compounds are listed: those with a hit (about 3.4% of all), similar ones and a draw of the others.

SMILES	GPR151 activ	MITF inh	FBW7 activator	TEAD-YAP inh	MITF inh conf	AlphaScreen intf2	others
COC(F)(C(=O)Oc1cc([N+](=O)[O-])cc2cccnc12)C(F)(F)F (stereo not drawn)	–	95	–	43	99	101
O=C(CC(NCc1ccccn1)C(=O)O)Nc1cccc([N+](=O)[O-])c1 (stereo not drawn)	–	–	–	–	·	·
O=c1c2cccnc2n(Cc2cccc(F)c2)c(=O)n1Cc1ccc(F)cc1	–	–	–	–	·	·
COc1ccc(CN2CCN(Cc3cc(OC)c(OC)cc3OC)CC2)c(OC)c1	–	72.8	–	–	–	–
COc1ccc(/C(C)=N/Nc2cccc(Cl)c2)c(O)c1	–	–	–	–	·	·
COc1cc(NC(=O)C2CCCN2S(=O)(=O)c2cccc3cccnc23)cc(OC)c1 (stereo not drawn)	–	–	–	–	·	·
CCN(CC)C(=O)C1CCCN(Cc2cccc(F)c2)C1 (stereo not drawn)	–	58	–	–	–	–
O=C(NCc1ccccc1)c1cccc(-c2cccs2)c1	–	–	–	–	·	·
COc1cc(CN2CCN(Cc3cccc(Cl)c3)CC2)cc(OC)c1	–	73	–	–	–	–
Cc1ncc(-c2ccc(F)cc2)c(C2CCCN(C(=O)CSc3ncccn3)C2)n1 (stereo not drawn)	–	–	–	–	·	·
COc1ccc(Br)cc1CN1CCN(Cc2cccn2C)CC1	–	67	–	–	–	–
COc1ccc(S(=O)(=O)Nc2ccccc2SC)cc1C	–	–	–	–	·	·
CCC(C(=O)Nc1ccc(C(C)C)cc1)n1nnc(C(=O)OC)c1C(=O)OC (stereo not drawn)	–	–	–	–	·	·
NC(=O)COC(=O)c1oc2ccccc2c1COc1ccccc1	–	64	–	–	–	–
COc1ccc2c(c1)C1NC(=S)N(c3cccc(C)c3)C(C)(O2)C1C(=O)Nc1ccc(C)cc1C (stereo not drawn)	–	57	–	–	31	–	AlphaScreen DR=–
C=CCc1cc(OC)ccc1OCCN1CC(C)OC(C)C1 (stereo not drawn)	–	64	–	–	–	36
CCOC(=O)c1c(NC(=O)Cc2ccc(OC)cc2)sc(C(=O)Nc2cccc(OC)c2)c1C	–	–	–	–	·	·
COc1ccc(CN2CCN(Cc3ccccc3C)CC2)cc1OC	–	62	–	–	–	–
CC(=O)N(Cc1ccco1)Cc1cc2ccc(C)c(C)c2nc1Cl	–	–	–	–	·	·
O=C(c1ccc(I)cc1)N1CCCc2ccccc21	–	–	–	–	·	·
N=C1SCC(=O)N1c1ncc(Cc2ccccc2)s1	–	59	–	–	–	43
O=C(CNCc1ccccc1Cl)Nc1ccc(C(=O)N2CCCCC2)cc1	–	72	–	–	–	–
CS(=O)(=O)NCCSc1nnnn1-c1ccccc1	–	55	–	–	–	–
Cc1c(Cl)cccc1NC(=O)C(=O)NNC(=O)c1ccc([N+](=O)[O-])cc1	–	–	–	–	·	·
CCc1cccc(C)c1NC(=O)CCC(=O)O	–	–	–	–	·	·
SMILES	GPR151 activ	MITF inh	FBW7 activator	TEAD-YAP inh	MITF inh conf	AlphaScreen intf2	others
O=C(CN(c1ccccc1)S(=O)(=O)c1ccccc1)Nc1ccccc1	–	–	–	–	·	·
COc1ccc(S(=O)(=O)N(CC(=O)Nc2c(C)n(C)n(-c3ccccc3)c2=O)c2ccc(C)cc2)cc1	–	–	–	–	·	·
Cc1ccsc1/C=N/Nc1nc(=O)[nH]nc1C	–	60	–	–	34	100
O=C(CN1C(=O)COc2ccccc21)N1CCN(Cc2ccccc2)CC1	–	–	–	–	·	·
COCCN1C(=O)/C(=C\c2cc(C)n(-c3ccc(Cl)cc3)c2C)C(C(=O)OC)=C1C	–	–	–	–	·	·
CCOc1ccc(N=c2sc(C3=c4ccccc4=NC3=O)c(O)n2-c2ccc(OCC)cc2)cc1	–	113	–	–	–	–
CCOC(c1ccccc1)c1ccc2c(c1)CN(C(=O)Cc1c(C)noc1C)CCO2 (stereo not drawn)	–	75	–	–	–	–
COc1ccc(CN2CCN(Cc3ccccc3[N+](=O)[O-])CC2)cc1OC	–	67	–	–	–	–
CC(C)(C)c1ccc(OCC(=O)Nc2ncn[nH]2)c(Br)c1	–	–	–	–	·	·
CN1CCN(C(=O)c2nn3c(C(F)(F)F)cc(-c4ccc(Br)cc4)nc3c2Cl)CC1	–	–	–	–	·	·
COc1ccc(CN2CCN(Cc3ccncc3)CC2)cc1OCc1ccccc1	–	63	–	–	–	–
CN(C)c1ccc(O)c2c1C[C@H]1C[C@H]3[C@H](N(C)C)C(=O)C(C(N)=O)=C(O)[C@@]3(O)C(=O)C1=C2O	–	73!	–	–	64	–	AlphaScreen DR=–
O=C(CN1CCC(N2CCCCC2)CC1)Nc1ccc2c(c1)OCCO2	–	–	–	–	·	·
CCOC(=O)C1CCCN(Cc2c(F)cccc2Cl)C1 (stereo not drawn)	–	54	–	–	–	–
Cc1cc(C)n(CCNC2CCN(c3cccc(NC(=O)C4CC4)c3)CC2)n1	–	–	–	–	·	·
CC1(C)C2CC=C(CN3CCN(Cc4ccc5c(c4)OCO5)CC3)C1C2 (stereo not drawn)	–	64	–	–	–	–
O=C(NCCOc1ccccc1)c1cccc(Nc2ccncn2)c1	–	81.2	–	–	–	–
CN(C)CCCOc1cccc(Oc2ccccc2)c1	–	61.7	–	–	–	–
O=C(c1cccc(Cl)c1)N1CCN(C2CCCC2)CC1	–	53	–	–	–	–
COc1ccc(-c2ncc3ccccn23)cc1OC	–	70	–	–	–	36
O=C(O)/C=C/c1ccc([N+](=O)[O-])o1	–	60.0	–	–	63.9	–	AlphaScreen DR=–
CC(C)CCN1NC2(CCCCC2)NC1=S	–	65	–	–	–	–
N#Cc1ccsc1NC(=O)c1ccc2c(c1)S(=O)(=O)c1ccccc1C2=O	–	–	–	–	·	·
O=C(Nc1ccc(N2CCOCC2)cc1)c1cccc(Nc2ccncn2)n1	–	58	–	–	81	–	AlphaScreen DR=–
CCc1cccc(C)c1NC(=O)c1cc2ccccc2oc1=O	–	–	–	–	·	·
SMILES	GPR151 activ	MITF inh	FBW7 activator	TEAD-YAP inh	MITF inh conf	AlphaScreen intf2	others
Cc1nn(C(=O)C2CCCN2S(=O)(=O)c2ccc(Cl)cc2)c(C)c1Sc1ccc([N+](=O)[O-])cc1 (stereo not drawn)	–	67	–	–	–	–
O=C(c1ccc(SCc2cccc(F)c2)c([N+](=O)[O-])c1)N1CCN(c2ccccc2)CC1	–	–	–	–	·	·
O=c1[nH]c(CNCCN2CCOCC2)nc2sc3c(c12)CCC3	–	105	–	–	–	100
CCCCCCNc1nc(NCc2ccco2)nc(OCC)n1	–	–	–	–	·	·
COc1ccc(OC)c(C2=NOC(C(=O)NCc3ccccc3)C2)c1 (stereo not drawn)	–	–	–	–	·	·
CC(C)(C)c1ccc(S(=O)(=O)N2CCc3nc4ccccc4c(C(=O)O)c3C2)cc1	–	51	–	–	–	–
c1ccc(-c2cn(-c3ccccc3)c3ncnc(NCC4CCCO4)c23)cc1 (stereo not drawn)	–	–	–	–	·	·
CCOC(=O)CCCCC(=O)c1c(C)n(C(=O)c2ccc(N3C(=O)CCC3=O)cc2)c(=O)n1C(=O)c1ccc(N2C(=O)CCC2=O)cc1	–	106.7	–	–	107.0	88.2

Compound activity deposited in PubChem by The Scripps Research Institute Molecular Screening Center.
